Measured values: the supplement of paper PMC10338343
± gives the standard deviation. The full ranking holds about 8,200 sequences; the median of “pre-steady-state target cleavage rate” is about 0.024, and the highest 2% start at about 1.3. For the sample, the highest values were picked, then their nearest neighbours and some sequences at random.

Tested on: MIWI (PIWIL1) piRISC loaded with L1MC piRNA (30 nt)
Assay: pre-steady-state target cleavage rate (min^-1); MIWI and MILI are mouse PIWI proteins and EfPiwi is from a freshwater sponge; tags in brackets are library labels; higher = faster piRNA-guided slicing of the target
Settings: guide: L1MC piRNA 5'p-UAACUAAAUACUAUGCAAGCUGUAGGUCCU
Method: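 Cleave-'n-Seq: a library of target RNAs (target site embedded in constant flanks, ACAGCATTCCGCGTTAGTGATATCCG... 5' flank; DNA-blocked outside the site) at 0.1 nM was incubated with 1 nM active mouse MILI or MIWI piRISC (synthetic 5'-monophosphorylated piRNA guide) with or without 500 nM mouse GTSF1 at 33 °C for 1 min to 16 h. Uncleaved targets were sequenced and normalised to non-target controls, and the pooled three trials were fitted to a burst-and-steady-state model to give the pre-steady-state cleavage rate (min^-1; k3 is constrained to at most 1e-4). Sequence is the target site only; target names encode pairing extent (gX:gY) and contiguous / 1-mismatch / 2-mismatch / bulge geometry. Fits with R² ≤ 0 are excluded.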

[1] = auxiliary factor: 500 nM mouse GTSF1
[2] = auxiliary factor: none (no GTSF1)

Sequence | pre-steady-state target cleavage rate [1] | pre-steady-state target cleavage rate [2]
UCCUGCUACAGCUUGCAUAGAAUUUACAAA | 0.309 ± 0.065 | 
UCCUGGAUGUCGAACGUAACUAUUUACUUA | < 0.0001 | 
UGGACGUACAGCUUGCAUAGUAAUUAGUUA | 0.725 ± 0.048 | 0.0371 ± 0.0089
UCCUGGAACAGCUUGGAUAGUAUUUAGUUA | 1.18 ± 0.043 | 0.0808 ± 0.015
UCGACCUAGAGCUUGCUUAGUAUUUAGUUA | 1.34 ± 0.048 | 0.0282 ± 0.0063
AGGAGCUACAGCUUGCUUAGUAUUUAGUUA | 1.3 ± 0.061 | 0.0523 ± 0.011
UCCUGGAUCAGCAUGCAUAGUAUUUAGAUA | 0.375 ± 0.034 | 0.00494 ± 0.0022
UCGCCUACAGCUUGCAUAGUAUUUAGUUA | 1.5 ± 0.066 | 0.0743 ± 0.014
UGGACCUACAUCUUGCAUAGUAUUUAGUUA | 1.38 ± 0.043 | 0.0737 ± 0.012
UGCACCUACAGCUUGCAUUGUAUUUAGUUA | 0.808 ± 0.057 | 0.0286 ± 0.0068
UGGACCUACACGCUUGCAUAGUAUUUAGUUA | 1.06 ± 0.06 | 0.0641 ± 0.013
UGGACCAUACAGCUUGCAUAGUAUUUAGUUA | 1.3 ± 0.066 | 0.0868 ± 0.013
AGGACCUAGUCCUUGCAUAGUAUUUACAAA | 0.256 ± 0.046 | 0.00328 ± 0.0019
AGGACCUACAGCUUGCUUAGUAUAUAGUUA | 0.762 ± 0.071 | 0.0291 ± 0.0082
UGGACCUUCAGCUUGCAUAGUAUAUAGUUA | 1 ± 0.053 | 0.0376 ± 0.0085
UGGACCUACACCUUGCAUAGUAUUUAGUUA | 1.23 ± 0.045 | 0.0585 ± 0.0088
UCCUGGAUCAGGUUGCAAAGUAUUUAGUUA | 0.391 ± 0.036 | 0.0061 ± 0.0023
UCCACCUACAGCUUGCAUGGUAUUUAGUUA | 1.3 ± 0.061 | 0.0488 ± 0.01
UCCUGGAUGUCGAUGCAUAGUAUUUUGUUA | 0.00674 ± 0.0031 | 
UCGACCUACAGCUUGCUAGUAUUUAGUUA | 0.219 ± 0.061 | 
UCCUGGAACAGCUAGCAUAGUAUUUAGUUA | 0.836 ± 0.027 | 0.022 ± 0.0049

Sequence | pre-steady-state target cleavage rate [1] | pre-steady-state target cleavage rate [2]
AGGACCUUCUGCUUGCAUAGUAUUUAGUUA | 1.24 ± 0.042 | 0.082 ± 0.015
UCCACCUACAGCUUGCAUAGUAUUUACUUA | 0.378 ± 0.044 | 0.0369 ± 0.0085
UCCUUCUACAGCUUGCAUAGUAUUUAGUUA | 1.02 ± 0.033 | 0.0527 ± 0.0083
UGGUCGUACAGCUUGCAUAGUAUUUAGUUA | 1.33 ± 0.056 | 0.073 ± 0.0095
UCCACCUUCAGCUUGCAAAGUAUUUAGUUA | 1.17 ± 0.038 | 0.0305 ± 0.0063
UCGACCUACAGUUGCAUAGUAUUUAGUUA | 0.955 ± 0.065 | 0.00747 ± 0.0023
UGGUACCUACAGCUUGCAUAGUAUUUAGUUA | 0.945 ± 0.17 | 0.117 ± 0.034
AGCACCUUCAGCUUGCAUAGUAUUUAGUUA | 0.711 ± 0.089 | 0.0548 ± 0.014
UGGACCUACAGCAAGCAUAGUAUUUAGUAA | 0.898 ± 0.11 | 0.0053 ± 0.0019
AGACCUACAGCUUGCAUAGUAUUUAGUUA | 1.46 ± 0.052 | 0.0902 ± 0.017
AGGACCUACAGCUUGCAUAGUAAAAAGUUA | 0.489 ± 0.058 | 0.00574 ± 0.0034
UCCUCCUACAGCUUGCAUAGCUAUUUAGUUA | 0.0221 ± 0.01 | 
UCCUCCUACAGCGUUGCAUAGUAUUUAGUUA | 0.96 ± 0.057 | 0.0256 ± 0.0045
UGGACCAUGAGCUUGCAUAGUAUUUAGUAA | 0.675 ± 0.045 | 0.0285 ± 0.0075
ACGACCUACAGCUUGCAAAGUAUUUAGUUA | 1.56 ± 0.057 | 0.0528 ± 0.011
UGGACCUACAGCUUGCAUACAAUUUAGUAA | 0.00447 ± 0.0027 | 
UCCUGGAACAGCUUGUAUAGUAUUUAGUUA | 1.37 ± 0.056 | 0.0564 ± 0.012
UCCUCCUACAGCUUGCUAAGUAUUUAGUAA | 0.066 ± 0.012 | 
UCGACCUACAGCUCGCAUAGUAUUUAGUUA | 1.55 ± 0.04 | 0.0682 ± 0.013
UCCUCCUACAGCUUGUCAUAGUAUUUAGUUA | 0.44 ± 0.046 | 
UCCACCUACAGCAAGCAUAGUAUUUAGAAA | 0.243 ± 0.035 | 

Sequence | pre-steady-state target cleavage rate [1] | pre-steady-state target cleavage rate [2]
AGGACCUACAGCUUACAUAGUAUUUAGUUA | 1.28 ± 0.064 | 0.0655 ± 0.011
UGCACCUUCAGCUUGCAUAGUAUUUAGUUA | 1.08 ± 0.091 | 0.0562 ± 0.011
UCGACCUACAGCUUGGAUAGUAUUUAGAUA | 0.444 ± 0.05 | 0.0181 ± 0.0047
UCCUCCUACAGCAUGCAUAGUAUAUAGUUA | 0.786 ± 0.042 | 0.00795 ± 0.0022
UCGACCUAUAGCUUGCAUAGUAUUUAGUUA | 1.04 ± 0.055 | 0.0703 ± 0.014
AGGACCUACUGCUUGCUUAGUAUUUAGUUA | 1.39 ± 0.087 | 0.05 ± 0.01
UCCUGGUACAGCUUGCAUAGUUUAUAGUUA | 0.0594 ± 0.017 | 0.0135 ± 0.004
UCCACCUACAUCUUGCAUAGUAUUUAGUUA | 0.85 ± 0.036 | 0.0567 ± 0.0096
UCCUGCUACAGCUUGCAUUGUAUUAAGUUA | 0.502 ± 0.038 | 0.00942 ± 0.0021
UCCACCUACAGCUUGCAUAGUUUUUUCAAA | 0.144 ± 0.028 | 
UCCACCAACAGCUUGGAUAGUAUUUAGUUA | 1.36 ± 0.056 | 0.0553 ± 0.01
UCCUGGAUCAGCUUGAUAGUAUUUAGUUA | 0.0664 ± 0.007 | 0.00393 ± 0.0017
UGCACCUACAGCUUGCAUAGUAUUUAGUUA | 1.22 ± 0.11 | 0.0865 ± 0.017
UCCUCCUACAGCAUGCAUAGUAUUUAGAAA | 0.485 ± 0.066 | 
UCCUCCUACAGCUUGCAUAGUAUUUAGAUUA | 0.342 ± 0.031 | 0.0121 ± 0.0024
UCCACCACAGCUUGCAUAGUAUUUAGUUA | 0.992 ± 0.035 | 0.0505 ± 0.0088
UGGACCAACAGCUUGCUUAGUAUUUAGUUA | 1.64 ± 0.092 | 0.0497 ± 0.01
UCAACCUACAGCUUGCAUAGUAUUUAGUUA | 1.43 ± 0.04 | 0.0646 ± 0.011
AGGACCUACACGAUGCAUAGUAUUUACAAA | 0.19 ± 0.025 | 
UCCUGGUUCAGCUUGGAUAGUAUUUAGUUA | 0.791 ± 0.063 | 0.0603 ± 0.014
